Assay results published in PubChem BioAssay (NCATS).
Where “and” joins values, the source holds several entries; their conditions need not be identical. Equal values may be shown once. Inconclusive results are not listed. Where a call stands in place of a potency, no number is given. Unmarked numbers belong to inactive results. Calls of active or inactive are those of the source. Unless noted, calls follow the shape of the dose curve; as a rule, active = well fitted curve in the direction sought with a large enough effect; inconclusive = small, poorly fitted or top-dose-only effect, or another doubt; inactive = no such curve, though single readings can be large; an effect the other way counts as inactive or inconclusive.

How the values were obtained:
[1] = target: Cytochrome P450 2C9 (Homo sapiens) (UniProt P11712); assay: Cytochrome P450 family 2 subfamily C member 9 (CYP2C9) small molecule antagonists: luciferase biochemical (cell-free) qHTS assay (AID 1645842; active = well fitted curve in the direction sought with a large enough effect in the repeat runs; an effect the other way counts as inactive or inconclusive; also: nearly all actives have a fitted effect of over 55% in size; also: potency is read from the fitted curve at half-maximal effect; as to activity change, negative = inhibition: series mostly up to about 57 µM)
Procedure, shortened: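 Luminescence, after 20 min with luciferin detection reagent, reflected CYP2C9 turnover during a 1 h NADPH-driven reaction at 37C. Enzyme-substrate mix contained 0.4% bovine serum albumin and was preincubated with compound 10 min at room temperature.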

[2] = Primary qHTS for inhibitors of nuclear receptor binding SET domain protein 2 (NSD2) in an isogenic RCH-ACV NSD2 p.E1099K mutant (9B) (AID 1645876); also: nearly all actives have a fitted effect of over 70% in size; also: potency is read from the fitted curve at half-maximal effect
[3] = Primary qHTS for inhibitors of nuclear receptor binding SET domain protein 2 (NSD2) in an RCH-ACV wild type WT cells (2C) (AID 1645877); also: nearly all actives have a fitted effect of over 70% in size; also: potency is read from the fitted curve at half-maximal effect
Papain (Carica papaya) = Papain (Carica papaya) (UniProt P00784); assay: Primary qHTS assay for inhibitors of the protease papain (AID 1645873);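 also: papain turnover of Z-FR-AMC read as the AMC fluorescence gain over 10 min; series mostly up to about 50 µM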
[4] = target: Rap guanine nucleotide exchange factor 3 (Homo sapiens) (UniProt O95398); assay: Confirmatory qHTS for antagonist of cAMP-regulated guanine nucleotide exchange factor 3 (EPAC1) (AID 1645880); also: nearly all actives have a fitted effect of over 55% in size
Procedure, shortened: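 Nucleotide exchange uses 100 nM EPAC1, 250 nM RAP1B-BODIPY-GDP and 50 uM GDP, with compounds in a concentration-titration series. After 5 min at room temperature, fluorescence (480 nm ex/540 nm em) is read every 5 min for 30 min. Data are normalized to control ATA and DMSO.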

[5] = target: Rap guanine nucleotide exchange factor 3 (Homo sapiens) (UniProt O95398); assay: Confirmatory qHTS for agonist of cAMP-regulated guanine nucleotide exchange factor 3 (EPAC1) (AID 1645881);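 also: EPAC1 catalysed release of BODIPY-GDP from Rap1B seen as fluorescence loss; nearly all actives have a fitted effect of over 75% in size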
[6] = target: Rap guanine nucleotide exchange factor 4 (Homo sapiens) (UniProt Q8WZA2); assay: Confirmatory qHTS for agonist of cAMP-regulated guanine nucleotide exchange factor 4 (EPAC2) (AID 1645884);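 also: nucleotide exchange releases bodipy-GDP from Rap1 and this lowers its fluorescence; nearly all actives have a fitted effect of over 65% in size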
[7] = target: Rap guanine nucleotide exchange factor 4 (Homo sapiens) (UniProt Q8WZA2); assay: Confirmatory qHTS for antagonist of cAMP-regulated guanine nucleotide exchange factor 4 (EPAC2) (AID 1645885); also: nearly all actives have a fitted effect of over 25% in size; also: potency is read from the fitted curve at half-maximal effect
[8] = target: N-terminal Xaa-Pro-Lys N-methyltransferase 1 (Homo sapiens) (UniProt Q9BV86); assay: Confirmatory qHTS for Inhibitors of N-terminal methyltransferase 1 (NTMT1): MTaseGlo Assay (AID 1645874); details: NTMT1 enzyme, MTase-Glo SAH luminescence; also: potency is read from the fitted curve at half-maximal effect; nearly all actives have a fitted effect of over 65% in size
Text: Assay Submitter (PI): Rong Huang Ph.D.
Purdue University, West Lafayette, IN 47907
The N-terminal methytransferase 1 is the first methyltransferase that methylates protein alpha-N-amines and plays an important role in regulating cell mitosis, chromatin interactions and DNA repair. It is observed to be over-expressed in various cancer patient tissues like malignant melanoma and colorectal cancer tissues. Knockdown of NTMT1 in cancer cells causes cell mitotic defects and enhances sensitivity to DNA damaging chemotherapeutics. […] These critical cellular processes in which NTMT1 is implicated, coupled with emerging links to cellular dysfunction, strengthen the inference that NTMT1 is a compelling novel anticancer target. Progress have been made in understanding the molecular properties of NTMT1 and the biological consequences of protein alpha-N-terminal methylation, but there are no specific small molecule probes available for NTMT1 to fully characterize its MTase activity. To address this unmet need, a panel of assay is created and established to enable quantitative high-throughput screening (qHTS) for novel, potent, and selective small molecule NTMT1 inhibitors. Two orthogonal qHTS that use different reagents (ThioGlo vs. MTaseGlo) are developed for primary robotic screening against the NCATS chemical library of more than 400,000 small molecules. Identified inhibitors are reacquired, validated, and further characterized.
MTaseGlo Assay is a luminescence screen that measure the activity of methyltransferases based on the reaction product S-adenosyl homocysteine (SAH). The substrate SAM is converted to SAH upon enzyme activation. MTase-Glo reagent and detection solution convert SAH to ATP and measure the light from the luciferase reaction.
Materials: NTMT1 enzyme, substrate SPKRIA, control peptide RCC1-6 is provided by the Huang laboratory.
SEQUENCE No. (e.g., 1, 2, 3, etc.); […] (e.g., Cells, Incubation, Reagent, etc.); VALUE; DESCRIPTION
1; Enzyme; 3 uL; Dispense enzyme mixture (final concentrations of 125 nM NTMT1 and 100 uM SAM) into Greiner 1536-well white / solid bottom assay plate (Greiner Bio One, Monroe, NC).
2; Compounds; 23 nL; Compounds and controls were transferred via a Kalypsys Pin Tool (Wako USA) equipped with a 1536-slotted pin array (Wako Automation, Richmond, VA)
3; Incubation; 15 min; Incubate at room temperature
4; Substrate; 1 uL; Dispense 1 uL of substrate at final concentration of 1 uM. Buffer solution was dispensed in control wells. The assay plate was covered with metal lids. […]
8; Reagent; 5 uL; Dispense 5 uL of 1x MTase-Glo Detection Solution (R) to allow for ADP to be converted to ATP which was then detected with a luciferase reaction. […]
11; Detection; Luminescence; Plates were read on ViewLux detector (PerkinElmer). […]

Sequence of Rap guanine nucleotide exchange factor 3 (Homo sapiens) (O95398 whole entry, looked up): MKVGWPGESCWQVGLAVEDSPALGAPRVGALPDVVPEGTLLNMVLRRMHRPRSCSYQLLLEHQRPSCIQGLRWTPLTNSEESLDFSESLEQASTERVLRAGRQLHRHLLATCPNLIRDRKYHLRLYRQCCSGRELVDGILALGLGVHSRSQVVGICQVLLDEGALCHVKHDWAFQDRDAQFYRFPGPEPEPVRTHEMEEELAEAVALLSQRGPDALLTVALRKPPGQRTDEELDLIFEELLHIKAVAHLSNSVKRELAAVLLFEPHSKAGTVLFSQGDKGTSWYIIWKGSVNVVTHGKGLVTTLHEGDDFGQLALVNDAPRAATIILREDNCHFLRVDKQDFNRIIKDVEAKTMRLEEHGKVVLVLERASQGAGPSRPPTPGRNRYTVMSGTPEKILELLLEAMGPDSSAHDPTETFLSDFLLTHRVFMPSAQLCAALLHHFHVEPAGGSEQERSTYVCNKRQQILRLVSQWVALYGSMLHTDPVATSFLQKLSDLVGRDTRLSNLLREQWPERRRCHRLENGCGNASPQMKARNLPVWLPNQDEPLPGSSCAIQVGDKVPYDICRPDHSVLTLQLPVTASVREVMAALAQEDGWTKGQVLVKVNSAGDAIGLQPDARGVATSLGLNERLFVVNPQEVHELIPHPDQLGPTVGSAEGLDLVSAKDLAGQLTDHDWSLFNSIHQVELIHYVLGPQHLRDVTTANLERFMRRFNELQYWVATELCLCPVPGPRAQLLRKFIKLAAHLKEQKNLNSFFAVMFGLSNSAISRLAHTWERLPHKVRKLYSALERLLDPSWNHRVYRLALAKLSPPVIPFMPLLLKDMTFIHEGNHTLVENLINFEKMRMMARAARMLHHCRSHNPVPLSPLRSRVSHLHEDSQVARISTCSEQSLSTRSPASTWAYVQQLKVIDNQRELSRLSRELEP
Sequence of Papain (Carica papaya) (P00784 whole entry, looked up): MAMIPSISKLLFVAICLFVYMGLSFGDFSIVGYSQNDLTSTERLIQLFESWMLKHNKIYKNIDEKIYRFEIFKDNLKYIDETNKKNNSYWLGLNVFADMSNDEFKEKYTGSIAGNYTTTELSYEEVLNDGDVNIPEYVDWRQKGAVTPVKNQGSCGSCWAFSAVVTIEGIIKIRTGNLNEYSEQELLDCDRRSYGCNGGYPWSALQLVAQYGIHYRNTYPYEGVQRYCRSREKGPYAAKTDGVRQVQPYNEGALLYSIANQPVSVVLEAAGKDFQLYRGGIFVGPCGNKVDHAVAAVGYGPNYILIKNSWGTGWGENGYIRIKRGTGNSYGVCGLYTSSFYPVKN
Sequence of Rap guanine nucleotide exchange factor 4 (Homo sapiens) (Q8WZA2 whole entry, looked up): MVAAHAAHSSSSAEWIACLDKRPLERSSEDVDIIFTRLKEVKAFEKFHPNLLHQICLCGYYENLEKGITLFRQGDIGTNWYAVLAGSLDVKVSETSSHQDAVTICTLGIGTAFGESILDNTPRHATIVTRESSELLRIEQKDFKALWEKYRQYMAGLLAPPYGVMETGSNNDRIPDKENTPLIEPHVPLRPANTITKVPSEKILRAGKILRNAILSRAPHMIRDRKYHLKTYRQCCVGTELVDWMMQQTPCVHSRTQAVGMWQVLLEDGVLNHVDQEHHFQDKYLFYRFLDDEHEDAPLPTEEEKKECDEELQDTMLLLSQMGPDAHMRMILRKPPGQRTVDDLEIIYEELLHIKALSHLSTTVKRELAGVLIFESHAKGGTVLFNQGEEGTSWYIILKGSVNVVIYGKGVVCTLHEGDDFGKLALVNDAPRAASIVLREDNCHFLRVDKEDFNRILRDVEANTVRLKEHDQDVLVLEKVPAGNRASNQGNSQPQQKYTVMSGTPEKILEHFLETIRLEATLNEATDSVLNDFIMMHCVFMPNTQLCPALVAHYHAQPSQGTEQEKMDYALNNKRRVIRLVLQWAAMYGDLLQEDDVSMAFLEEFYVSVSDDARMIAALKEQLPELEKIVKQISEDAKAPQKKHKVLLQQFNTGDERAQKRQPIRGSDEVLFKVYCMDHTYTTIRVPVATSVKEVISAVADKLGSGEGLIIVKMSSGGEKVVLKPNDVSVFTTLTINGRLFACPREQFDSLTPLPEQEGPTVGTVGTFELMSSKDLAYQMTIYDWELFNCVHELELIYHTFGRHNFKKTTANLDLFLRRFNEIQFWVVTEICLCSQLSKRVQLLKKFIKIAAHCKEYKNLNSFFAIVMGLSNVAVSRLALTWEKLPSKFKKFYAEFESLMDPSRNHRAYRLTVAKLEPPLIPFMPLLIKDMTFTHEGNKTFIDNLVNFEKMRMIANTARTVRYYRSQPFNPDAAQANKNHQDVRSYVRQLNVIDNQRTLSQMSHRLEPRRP
Sequence of Cytochrome P450 2C9 (Homo sapiens) (P11712 whole entry, looked up): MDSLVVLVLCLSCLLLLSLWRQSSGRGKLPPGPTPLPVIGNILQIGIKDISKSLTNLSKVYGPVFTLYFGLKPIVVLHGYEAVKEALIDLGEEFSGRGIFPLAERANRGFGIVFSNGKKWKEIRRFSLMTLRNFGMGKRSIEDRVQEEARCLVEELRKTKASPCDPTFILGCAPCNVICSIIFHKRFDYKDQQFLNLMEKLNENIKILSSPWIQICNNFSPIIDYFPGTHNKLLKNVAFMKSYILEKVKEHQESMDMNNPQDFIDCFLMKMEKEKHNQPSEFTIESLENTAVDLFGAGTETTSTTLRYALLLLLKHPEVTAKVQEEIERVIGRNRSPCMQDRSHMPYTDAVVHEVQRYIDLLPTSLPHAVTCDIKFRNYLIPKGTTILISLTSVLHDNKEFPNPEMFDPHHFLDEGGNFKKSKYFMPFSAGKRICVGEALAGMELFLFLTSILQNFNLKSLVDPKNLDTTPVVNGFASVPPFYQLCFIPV
Sequence of N-terminal Xaa-Pro-Lys N-methyltransferase 1 (Homo sapiens) (Q9BV86 whole entry, looked up): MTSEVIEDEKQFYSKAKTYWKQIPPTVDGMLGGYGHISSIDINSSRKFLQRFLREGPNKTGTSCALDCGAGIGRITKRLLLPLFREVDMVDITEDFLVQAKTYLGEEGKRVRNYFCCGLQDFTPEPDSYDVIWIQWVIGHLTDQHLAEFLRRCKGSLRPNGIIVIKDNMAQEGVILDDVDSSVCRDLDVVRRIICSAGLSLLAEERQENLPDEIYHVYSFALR

Nc1ccc(S(=O)(=O)Nc2nccs2)cc1
Potency [1]: inactive | Potency [2]: inactive | Potency [3]: inactive

CCCCCCCCCCCCCCCCCCOCC(O)CO (stereo not drawn)
Potency [1]: inactive | Potency [2]: inactive | Potency [3]: inactive

CCCn1cnc2c1c(=O)n(CCCCC(C)=O)c(=O)n2C
Potency [1]: inactive | Potency (Papain (Carica papaya)): inactive | Potency [2]: inactive | Potency [3]: inactive

CC[C@H]1CN2CCc3cc(OC)c(OC)cc3[C@@H]2C[C@@H]1C[C@H]1NCCc2cc(OC)c(OC)cc21
Potency [1]: inactive | Potency (Papain (Carica papaya)): inactive | Potency [2]: 84.1 nM (active) and 132 nM (active) | Potency [3]: 59.6 nM (active) and 118 nM (active)

CC12CCC(CC1)C(C)(C)O2
Potency [1]: inactive | Potency [2]: inactive | Potency [3]: inactive

O=S(=O)(O)NC1CCCCC1
Potency [1]: inactive | Potency [2]: inactive | Potency [3]: inactive

N[C@@H](CSCCCO)C(=O)O
Potency [1]: inactive | Potency [2]: inactive | Potency [3]: inactive

CN(C)CCCO[C@@H]1[C@H]2OC(C)(C)O[C@H]2O[C@@H]1C(O)CO (stereo partly drawn)
Potency [1]: inactive | Potency [2]: inactive | Potency [3]: inactive

CCCOC(=O)c1ccccc1
Potency [1]: inactive | Potency [2]: inactive | Potency [3]: inactive

CN1[C@@H]2CC[C@H]1CC(OC(=O)C(O)c1ccccc1)C2 (stereo partly drawn)
Potency [1]: inactive | Potency [2]: inactive | Potency [3]: inactive

Cc1ccc(C(C)C)cc2c(C)ccc1-2
Potency [1]: inactive | Potency [2]: inactive

CNC(=O)Oc1ccc2c(c1)[C@]1(C)CCN(C)[C@@H]1N2C
Potency [1]: inactive | Potency (Papain (Carica papaya)): inactive | Potency [2]: inactive | Potency [3]: inactive | Potency [4]: inactive | Potency [5]: inactive | Potency [6]: inactive | Potency [7]: inactive

NCC(=O)CCC(=O)O
Potency [1]: inactive | Potency [2]: inactive | Potency [3]: inactive

C[C@](N)(Cc1ccc(O)cc1)C(=O)O
activity change, negative = inhibition [1]: 1.65% [at 4.83 µM] | Potency (Papain (Carica papaya)): inactive | activity change, negative = viability loss [2]: -3.71% [at 4.96 µM] | outcome [3]: inactive [at 4.96 µM]

CCCCC(CC)COC(=O)c1ccccc1O (stereo not drawn)
Potency [1]: inactive | Potency [2]: inactive | Potency [3]: inactive

[O-][n+]1cccc(CO)c1
Potency [1]: inactive | Potency [2]: inactive | Potency [3]: inactive

CCN(CC)C(C)CN1c2ccccc2Sc2ccccc21 (stereo not drawn)
Potency [1]: inactive | Potency (Papain (Carica papaya)): inactive | Potency [2]: inactive | Potency [3]: inactive | Potency [5]: inactive | Potency [6]: inactive | Potency [7]: 55.5 µM (active)

NS(=O)(=O)c1cc2c(cc1C(F)(F)F)NC(Cc1ccccc1)NS2(=O)=O (stereo not drawn)
Potency [1]: inactive | Potency [2]: inactive | Potency [3]: inactive

CC(C)C(=O)c1c(C(C)C)nn2ccccc12
Potency [1]: inactive | Potency (Papain (Carica papaya)): inactive | Potency [2]: inactive | Potency [3]: inactive

Cc1cccc(C)c1NC(=O)CN(CC(=O)O)CC(=O)O
Potency [1]: inactive | Potency [2]: inactive | Potency [3]: inactive

COc1ccc2[nH]c(S(=O)Cc3ncc(C)c(OC)c3C)nc2n1 (stereo not drawn)
Potency [1]: 10.7 µM (active) | Potency [8]: 35.5 µM (active) | Potency [2]: inactive | Potency [3]: inactive

CCCCc1ncc(/C=C(\Cc2cccs2)C(=O)O)n1Cc1ccc(C(=O)O)cc1
Potency [1]: inactive | Potency (Papain (Carica papaya)): inactive | Potency [2]: inactive | Potency [3]: inactive

CC(C)(C)NCC(O)COc1ccc(NC(=O)NC2CCCCC2)cc1 (stereo not drawn)
Potency [1]: inactive | Potency [2]: inactive | Potency [3]: inactive

C[C@H](NC(CCc1ccccc1)C(=O)O)C(=O)N1CCC[C@H]1C(=O)O (stereo partly drawn)
Potency [1]: inactive | Potency (Papain (Carica papaya)): inactive | Potency [2]: inactive | Potency [3]: inactive

CN(C)CCOC(C)(c1ccccc1)c1ccccn1 (stereo not drawn)
Potency [1]: inactive | Potency (Papain (Carica papaya)): inactive | Potency [2]: inactive | Potency [3]: inactive

CCC(=O)c1ccc(O)cc1
Potency [1]: inactive | Potency [2]: inactive | Potency [3]: inactive

COCCOC(=O)C1=C(C)NC(C)=C(C(=O)OC/C=C/c2ccccc2)C1c1cccc([N+](=O)[O-])c1 (stereo not drawn)
Potency [1]: 0.0617 µM (active) | Potency (Papain (Carica papaya)): inactive | Potency [2]: 15 µM (active) | Potency [3]: 21.1 µM (active) | Potency [5]: inactive | Potency [6]: inactive

CC(=O)Oc1ccc(C2(c3ccc(OC(C)=O)cc3)C(=O)Nc3ccccc32)cc1
Potency [1]: 5.49 µM (active) | Potency [2]: inactive

NC(=O)NC(=O)Cc1ccccc1
Potency [1]: inactive | Potency [2]: inactive | Potency [3]: inactive

Oc1cccc(O)c1
Potency [1]: inactive | Potency [2]: inactive | Potency [3]: inactive

NC1CCN(c2cccc(Cl)n2)CC1
Potency [1]: inactive | Potency [2]: inactive | Potency [3]: inactive

CC1CC(OC(=O)C(O)c2ccccc2)CC(C)(C)N1C (stereo not drawn)
Potency [1]: inactive | Potency [2]: inactive | Potency [3]: inactive

CCN(CC)CCNC(=O)c1c(C)[nH]c(/C=C2\C(=O)Nc3ccc(F)cc32)c1C
Potency [1]: inactive | Potency [8]: 30.8 µM (active) | Potency [2]: 3.76 µM (active) and 3.32 µM (active) | Potency [3]: 2.99 µM (active) and 3.72 µM (active)

CCCCN(CCCC)CC(O)c1cc(Cl)cc2c1-c1ccc(Cl)cc1/C2=C/c1ccc(Cl)cc1 (stereo not drawn)
Potency [1]: 21.9 µM (active) | Potency (Papain (Carica papaya)): inactive | Potency [2]: 15 µM (active) | Potency [3]: 13.3 µM (active)

CCCCN1CCCC[C@H]1C(=O)Nc1c(C)cccc1C
Potency [1]: inactive | Potency [2]: inactive | Potency [3]: inactive

COc1ccc(S(=O)(=O)Nc2nnc(CC(C)C)s2)cc1
Potency [1]: 21.9 µM (active) | Potency [2]: inactive | Potency [3]: inactive
